# Bioassay records: PubChem BioAssay, National Center for Advancing Translational Sciences (NCATS)
# Compounds with a hit are over-represented: about 21% of the library has one in this group of screens.
# Shiga toxin inh: A qHTS for Small Molecule Inhibitors of Shiga Toxin | Vero cells, Shiga toxin protein synthesis inhibition reporter | inhibition, % at 38.7 µM | 290,000 tested, 9.2% active; in the data active means inhibition mostly above about 28%, no sharp cut-off; inactive means mostly below about 43%
# NS1 function inh: qHTS Assay for Inhibitors of Influenza NS1 Protein Function; Potency, µM (doses to about 46.1 µM); AID 2326, 2010; 270,000 tested, 0.4% active; calls by dose curve; further: actives are rising curves; nearly all actives have a fitted effect of over 50% in size
#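 Recovery from NS1-induced slow growth read by OD600 in budding yeast switched to galactose assay medium (pH 6.0, -URA) at 1:100 dilution. Compound 23 nl per well; the matching strain lacking NS1 serves as control.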
# Pf growth 48h: Primary qHTS for delayed death inhibitors of the malarial parasite plastid, 48 hour incubation. P. falciparum luciferase growth in erythrocytes, 48 h. Potency, µM (series often up to 28.7 µM), hits mostly inhibitors. 310,000 tested, 5.9% active
#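 Luciferase-expressing P. falciparum in infected erythrocytes (2% hematocrit, 0.1% parasitemia final) in RPMI 1640/0.5% Albumax were exposed to compound for 48 hours at 37 C, 5% CO2; growth read as luminescence.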
# Cycloheximide cs: Cycloheximide Counterscreen for Small Molecule Inhibitors of Shiga Toxin | cell reporter, cycloheximide protein synthesis inhibition counterscreen | max response, % | 300,000 tested, 12% active | AID 2314, 2010; in the data active means max response mostly above about 13%, no sharp cut-off; inactive means mostly below about 14%; further: read at 38.3 µM for the half of the compounds with a filed dose
# Pf growth 96h: Primary qHTS for delayed death inhibitors of the malarial parasite plastid, 96 hour incubation | 320,000 tested, 6.9% active | P. falciparum luciferase reporter growth, 96 h | Potency, µM (doses to about 28.7 µM), usual class: inhibitors
#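 Infected RBCs, 2% Hct / 0.05% parasitemia final; luciferase-reporter P. falciparum; cpd 96 h, 37 C, 5% CO2; luciferase detection reagent; luminescence.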
# Numbers stand for hits; . = inactive; ? = inconclusive; / = no result shown; [ ] = another dose, or the depositor's remark. Unless noted, the call rests on the fitted dose curve; in most records, active means well fitted inhibition curve with a large enough effect; inconclusive means small, poorly fitted or top-dose-only effect, or another doubt; inactive means no such curve, though single readings can be large or run the other way.
SMILES,Shiga toxin inh,NS1 function inh,Pf growth 48h,Cycloheximide cs,Pf growth 96h
O=C(Nc1ccccc1)C1CC(=O)N(Cc2ccccc2)C1 (configuration not stated),.,.,.,.,.
CCOC(=O)N1CCN(c2ncnc3c2[nH]c2ccc(F)cc23)CC1,.,.,?,.,13.1µM
CCOC(=O)c1ccc(-c2ccc(/C=N/NC(=O)CN(c3cccc(C)c3)S(C)(=O)=O)o2)cc1,.,.,.,.,?
Cc1cccc(CSCc2ccc(C(=O)NC(C)C)o2)c1,.,.,.[0.00184 µM],.,3.7µM
CCNC(=O)COC(=O)c1cc(C)n(-c2ccccc2)c1C,62,/,.,41,.
c1cnc2c(C3NCCc4c3[nH]c3ccccc43)cccc2c1 (configuration not stated),.,.,?,.,?
CC(NC(=O)CSc1nc2ccc(N)cc2s1)c1ccccc1 (configuration not stated),.,.,.,.,.
CCN1CCCC1CNC(=O)c1ccc(Sc2ccc(F)cc2)c([N+](=O)[O-])c1 (configuration not stated),.,/,?,.,?
C=CCOC(=O)C1=C(C)OC(N)=C(C#N)C1c1ccc2c(c1)OCO2 (configuration not stated),.,.,.,.,10µM
COc1ccc(C(=O)NC(=S)NNC(=O)c2c(-c3ccccc3)noc2C)cc1OC,.,.,.,.,.
COc1ccc(C(=O)[C@@H]2CC[C@](C)(C(=O)O)C2(C)C)cc1,/,/,.,/,.
CCCN1C(=O)c2ccc(C(=O)Nc3nccs3)cc2C1=O,65,.,.,11,/
Clc1ccc2nc(N3CCCCC3)[nH]c2c1,79.5,.,.,37.0,.
C#CCN1CCN(c2cccc(C(F)(F)F)c2)CC1,.,/,.,.,.
Cc1cc(N2CCN(C)CC2)nc2ccc(NC(=S)N3CCN(c4ccc(Cl)cc4)CC3)cc12,.,/,13µM,.,.
c1ccc2[nH]c(CSc3nc4ccccc4o3)nc2c1,136.6,.,.,42.5,.
CCn1c(CNC(=O)Cc2ccc(OC)cc2)nnc1SCC(=O)Nc1ccc(C(=O)O)cc1,.,.,.,.,.
COc1ccc(C(CNC(=O)c2ccc(OCc3c(C)noc3C)cc2)N2CCCC2)cc1 (configuration not stated),/,/,4.7µM,/,3.7µM
CCS(=O)(=O)NCC(c1cccnc1)N1CCN(c2ccccc2F)CC1 (configuration not stated),.,.,?,.,?
COc1cc(/C=N/NC(=O)c2ccc3c(c2)OCCO3)cc(Br)c1O,41.2,.,.,32.4,.
CCOC(=O)c1nc(NCc2ccccc2)c2ccccc2n1,116.5,/,.,40.2,.
COc1ccc(-c2nnc3ccc(SCC(=O)N4CCN(c5ccccc5)CC4)nn23)cc1,/,.,/,/,/
Cc1cccc(Nc2nc(N)c([N+](=O)[O-])c(N3CC(C)OC(C)C3)n2)c1 (configuration not stated),.,.,?,.,?
Cc1ccc(-n2c(SCC3CCCCO3)nnc2-c2ccco2)cc1 (configuration not stated),.,.,?,.,?
N#Cc1ccc(-c2csc(NNC(=O)c3ccc(Br)cc3)n2)cc1,.,.,1.65µM,.,2.94µM
SMILES,Shiga toxin inh,NS1 function inh,Pf growth 48h,Cycloheximide cs,Pf growth 96h
Cc1cccn2cc(-c3cccc(NC(=O)c4cccs4)c3)nc12,71,.,.,32,.
O=[N+]([O-])/C=C\c1cc2ccccc2[nH]1,/,.,/,/,/
CC1=NN(c2nc3ccccc3s2)C(O)(C(F)(F)F)C1 (configuration not stated),.,.,.,.,.
Cc1cc(C)c(CN2CCC(n3nccc3NC(=O)CCOc3ccccc3)CC2)cc1C,.,.,?,.,13µM
CCN(CC)C(=O)COc1coc(CN2CCN(c3cccc(Cl)c3)CC2)cc1=O,.,.,.,.,8.3µM
CCOc1ccc(NS(=O)(=O)c2ccc(C(=O)NCCCN3CCCC3=O)cc2)cc1,.,.,.,.,?
O=C(O)c1ccccc1C(=O)NCC(O)COc1ccc(Cl)cc1 (configuration not stated),55,.,.,38,.
Cc1nn(-c2c(Cl)cc(Cl)cc2Cl)c(=O)c2ccccc12,.,.,/,.,13.1µM
Cc1cc(NC(=O)/C=C/c2ccccc2)no1,63,.,/,41,.
CCNC(=O)Nc1cc2nc(C)n(Cc3ccc(Br)cc3)c2nc1C,.,.,.,.,/
CCOc1ccccc1NC(=O)CNC(=O)c1nn(-c2ccc(OC)c(OC)c2)c(=O)c2ccccc12,.,.,13µM,.,?
CC(=O)c1cccc(NC(=O)N2CCc3ccccc3C2)c1,100.0,.,.,25.3,.
CSc1ccccc1OCc1cc(C(=O)N2CCc3[nH]cnc3C2c2ccccn2)no1 (configuration not stated),.,.,?,.,.
O=C(Nc1ccc2cccnc2c1)c1ccc(Br)cc1,/,.,.,24,.
COc1cc(/C=C2/SC(=S)N(Cc3ccccc3)C2=O)cc(Cl)c1O,.,.,?,.,.
CC(=O)Nc1ccc(/C=C2/Sc3ccccc3C2=O)cc1,.,.,.,.,.
CN(C)c1ccnc2sc3c(=O)n(-c4ccccc4)cnc3c12,.,.,.,12,.
COc1cccc(C(=O)Nc2ccncc2)c1OC,/,.,.,.,.
Fc1cccc(-c2cc3nc(-c4ccccc4)cc(N4CCC5(CC4)OCCO5)n3n2)c1,.,.,8.3µM,.,.
CC1/C(=N/O)CC(c2ccccc2)N(C)C1c1ccccc1 (configuration not stated),.,.,13.1µM,.,?
CC1=NN(c2ccccc2)C(=O)C1C=Nc1ccc(N(C)C)cc1 (configuration not stated),39,.,?,17,?
Clc1ccc(CSc2ncn[nH]2)cc1,.,.,.,.,.
Cc1sc(NC(=O)Nc2ccccc2)c(C(N)=O)c1C,72,.,.,43,.
CCN(CC(N)=O)S(=O)(=O)c1ccc(Br)cc1,.,.,.,.,/
Cc1cc(C)c(NC(=O)COC(=O)C2=COCCO2)c(Cl)c1,/,/,.,/,.
SMILES,Shiga toxin inh,NS1 function inh,Pf growth 48h,Cycloheximide cs,Pf growth 96h
COc1cc(OC)cc(C(=O)N[C@H](C(=O)Nc2nc(-c3ccc(F)c(F)c3)cs2)C(C)C)c1,.,/,13µM,.,.[5.75 µM]
O=[N+]([O-])c1ccc(OCc2n[nH]c(=S)n2-c2ccccc2)cc1,.,.,.,.,.
Cc1noc(C)c1C(=O)Nc1cccc(S(=O)(=O)N2CCCCC2)c1,/,/,.,/,8.3µM
CC(Sc1nnc2c(n1)C1(C)CCC2C1(C)C)C(=O)Nc1ccccc1 (configuration not stated),.,.,?,.,?
COc1cc(O)oc1C=Nc1ccccc1,109,.,.,27,.
Cn1cccc1Cc1nnc(SCC(=O)Nc2ccc(Cl)cc2)n1-c1ccc(F)cc1,.,.,?,.,.
CCCC(C)NC(=O)COc1ccc(S(=O)(=O)N2CCCC2)cc1 (configuration not stated),.,.,?,.,.
c1ccc(-c2oc3ncnc(NCCCn4ccnc4)c3c2-c2ccccc2)cc1,.,.,13µM,.,.
O=C(c1cc2c(s1)CCCC2)n1cccn1,.,.,.,18.2,.
CSc1ccccc1OCc1cc(C(=O)N(C)Cc2cc(C)[nH]n2)no1,.,.,.,28.5,.
